# Screening data deposited in PubChem by Sanford-Burnham Center for Chemical Genomics.
# Sampled rows, rich in hits. Any-hit rate of the full collection: about 3.9%.
# Peg3 promoter – Peg3 promoter-driven luciferase inhibitors, primary screen, cell-based, HeLa, luciferase luminescence; HeLa PEG-Prom luciferase reporter, overnight; actives 1.7% (n = 360,000); AID 588405, 2011; inhibition, % at 20 µM;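 active = inhibition of at least 50% at 20 µM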
# TWEAK Fn14 block – inhibitors of TWEAK-Fn14 signaling, primary screen, luciferase reporter cells, uHTS | TWEAK-stimulated Fn14 reporter cells, luciferase luminescence, 8 h | inhibition, % at 10 µM | actives 2% (n = 360,000) | AID 1159606, 2016; in the data active = inhibition above about 50%
# HIF-2a block – HIF-2a reporter inhibitors, primary screen, luminescence, 786-0 RCC cells; 786-0 RCC cells HIF-2a reporter, luciferase luminescence, overnight; inhibition, % at 18.8 µM; actives 0.72% (n = 360,000); AID 624352, 2012;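 active = inhibition of the luminescence signal of 40% or more relative to plate controls, in a single-dose primary screen at 18.75 µM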
# TROY signal inh – inhibitors of TROY-driven NF-kB signaling, primary screen, Q293 LMP1-TROYcd cells, NF-kB luciferase, uHTS; inhibition, % at 10 µM; Q293 LMP1-TROYcd NF-kB luciferase reporter, 4 h; actives 0.98% (n = 360,000);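 active = compounds whose plate-normalised and pattern-corrected inhibition of the luciferase reporter signal at the single screening dose is 50% or more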
# KKLEB cytotox – cytotoxicity in KKLEB CF airway cells, primary screen, cytotoxicity control for CF NF-kB inhibitor project, cell-based, uHTS, fluorescence assay plates; activity change (cytotoxicity), % at 5 µM; actives 0.36% (n = 360,000); KKLEB CF airway cells viability, ATPlite luminescence, overnight; stronger effect = lower value; cells stimulated with P. aeruginosa culture filtrate;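 active = corrected activity change at or below -50% at 5 µM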
# CF NFkB inh – inhibitors of PAF-induced NF-kB signaling, primary screen, cell-based, GFP fluorescence, uHTS. inhibition, % at 5 µM. KKLEB NF-kB-GFP reporter, GFP fluorescence overnight. actives 0.86% (n = 360,000);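 active = at least 50% inhibition at 5 µM, scaled per plate between neutral and stimulator controls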;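 also: PAF is a Pseudomonas aeruginosa culture filtrate used as stimulus; plate controls were PAF-stimulated DMSO wells for no effect and unstimulated DMSO wells for full effect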
# The depositor's hits bear a star.
SMILES,Peg3 promoter,TWEAK Fn14 block,HIF-2a block,TROY signal inh,KKLEB cytotox,CF NFkB inh
Fc1cccc(-c2cc3nc4c(c(N5CCC6(CC5)OCCO6)n3n2)CCCC4)c1,-177,54*,-92,42,-15,14
O=C(CC12CC3CC(CC(C3)C1)C2)NCc1ccncc1,3,-7,-6,10,-9,10
Cc1cccc(NC(=O)c2nc[nH]c2C(=O)NCCN(CCNC(=O)c2[nH]cnc2C(=O)Nc2cccc(C)c2)CCNC(=O)c2[nH]cnc2C(=O)Nc2cccc(C)c2)c1,48,12,0,8,-21,7
O=C(c1cc2nc(-c3ccc(F)cc3)cc(C(F)(F)F)n2n1)N1CCCCC1c1cccnc1 (centres undefined),12,61*,-4,45,-10,31
O=C(COC(=O)c1ccccc1)NC1CCCC1,-85,12,-9,-13,12,-4
O=C(Nc1ccc(Br)cn1)c1cccc(-c2cc3ccccc3oc2=O)c1,-175,-72,-82,-73,-1,-9
Cc1sc2ncnc(Nc3ccc(O)cc3)c2c1C,-10,-6,-17,-7,3,10
c1nc(CCO[C@H]2CCCCO2)cc2cc3c(cc12)OCO3,24,92*,19,60*,8,-6
CCOc1ccc(NC2=CC(=O)C(=O)c3ccccc32)cc1,-54,-8,-106,1,-13,80*
O=C(CSc1nccc(=O)[nH]1)N1CCOCC1,10,-1,6,13,-8,18
CC(C)CC(NC(=O)c1ccc(Cl)cc1)C(=O)OCC(=O)c1ccc2c(c1)NC(=O)CO2 (centres undefined),84*,-11,26,-12,-6,2
COc1ccc(NC(=O)c2cccc(S(=O)(=O)Nc3ccc(Br)cc3)c2)cn1,13,64*,22,45,0,-14
O=C(O)c1ccc(C(=O)c2ccc3c(c2)C(=O)N(CCO)C3=O)cc1,-15,-2,12,-5,14,-19
CCN(CC)C(=O)[C@H]1C[C@H](CC(=O)NCc2ccco2)C(=O)N2CCc3c([nH]c4cc(-c5ccco5)ccc34)[C@]12C,10,37,3,-11,7,-4
[O-][n+]1c2c(c3c4non(O)c4ccc31)CCCC2,42,0,-16,51*,13,30
CC[C@@H](Nc1ncnc2c1oc1ccccc12)C(=O)O,13,11,2,-13,-4,6
COCCNC(=O)c1cc2cc3ccc(OC)cc3nc2o1,-107,-36,-90,-45,11,-7
Cc1ccc(NC(=O)Nn2cnnc2)cc1Cl,1,9,-2,3,-1,-4
COC(=O)c1sc(NC(=O)c2cc(-c3ccccc3)nc3ccccc23)c(C#N)c1C,35,35,-6,52*,-33,34
C[C@@H]1ON(C)[C@H]2C[C@H]3c4[nH]c5ccc(-c6ccc7c(c6)OCO7)cc5c4CCN3C[C@@H]12,-53,85*,-105,30,6,0
CCOC(=O)C1CCCN(Cc2nc(N)nc(Nc3ccccc3)n2)C1 (centres undefined),7,2,3,8,-4,1
COc1ccc(-c2cc(C(=O)NN)[nH]n2)cc1,-6,53*,9,41,5,-5
CC(C)Cn1cnc2c(Sc3c([N+](=O)[O-])ncn3C)nc(N)nc21,10,4,13,8,6,18
O=C1CSc2ccc(C(=O)Nc3cccc(S(=O)(=O)Nc4ccc(Br)cc4)c3)cc2N1,31,98*,15,82*,7,-6
Brc1ccc(-c2nc(-c3ccccn3)no2)o1,15,91*,14,56*,-1,-14
SMILES,Peg3 promoter,TWEAK Fn14 block,HIF-2a block,TROY signal inh,KKLEB cytotox,CF NFkB inh
Cc1cc(C(=O)COC(=O)c2ccc[nH]c2=O)c(C)n1-c1ccccc1F,-57,59*,45*,33,0,7
O=C(O)c1ccccc1N/N=C\c1ccnc2ccccc12,-8,90*,17,48,-6,2
Cc1ccc(Sc2ccc(/C=C3/C(=O)NN(c4ccccc4)C3=O)o2)cc1,-2,89*,0,-12,-14,18
O=C(CCCN1C(=O)/C(=C/c2cccs2)SC1=S)Nc1ccccc1O,13,-17,4,7,-1,7
CN=c1scc(-c2ccccc2F)n1/N=C/c1ccc(O)c(O)c1O,-73,99*,-47,92*,-34,-3
CCc1ccc(/C=C2\SC(=S)N(CCCC(=O)Nc3ccc(C(=O)O)cc3)C2=O)cc1,-9,-27,-34,12,7,8
COc1cc(SC)ccc1C(=O)Nc1ccc(Br)cn1,55*,97*,38,84*,-85*,-10
NC(Cc1cnc[nH]1)c1csc(Nc2ccc(C(F)(F)F)cn2)n1 (centres undefined),7,9,11,16,-13,5
Cc1cc(NC(=O)c2cccc(Br)c2)n[nH]1,70*,-18,-230,-63,0,5
CCOc1cc(C(=O)NC(C)C2CC3CCC2C3)cc(OCC)c1OCC (centres undefined),8,-7,13,-13,-4,-9
Cc1ccc(NC(=O)[C@H](CC(C)C)NC(=O)[C@@H]2Cc3ccccc3CN2)cc1,-12,6,-30,-24,7,-16
COc1ccc(S(=O)(=O)N2CCC(C)CC2)cc1OC,2,1,16,4,2,3
S=C(Nc1cccnc1)Nc1cccc2cnccc12,-19,28,-28,10,2,-9
COc1cc(C(=O)Nc2ccc(C)cn2)ccc1OCC(=O)N1CCOCC1,-14,11,-46,-7,7,-30
COc1cccc2sc(N(CCN(C)C)C(=O)/C=C/c3cccs3)nc12,13,17,23,14,-20,36
CCN1CCN(c2c(C=O)c(Cl)nc3ccc(OC)cc23)CC1,5,56*,25,26,0,17
Cc1ccc(-n2c(-c3ccc(Br)cc3)c[n+]3c2CCc2ccc4cccnc4c2-3)cc1,64*,-59,10,44,-52*,20
CCCCNC1C(CC)C(CCC)C(C#N)(C#N)C1(C#N)C#N (centres undefined),27,56*,17,17,-31,81*
